# Where “and” joins values, the source holds several entries; their conditions need not be identical. Equal values may be shown once. Inconclusive results are not listed. Calls of active or inactive are those of the source. The calls were made as follows: active = hit-call score of the fitted dose curve at least 0.9, where 1 is the maximum; inconclusive = response in the unintended direction; inactive = score below 0.9.
# Legend:
# [1] = molecular target: Estrogen receptor (Homo sapiens) (UniProt P03372); test: NVS_NR_hER: NovaScreen (NVS) Nuclear Receptor Binding Assay for human Estrogen Receptor (ER) (AID 2283348)
# Chain of Estrogen receptor (Homo sapiens) (P03372 whole entry, looked up, the tested form may be a part): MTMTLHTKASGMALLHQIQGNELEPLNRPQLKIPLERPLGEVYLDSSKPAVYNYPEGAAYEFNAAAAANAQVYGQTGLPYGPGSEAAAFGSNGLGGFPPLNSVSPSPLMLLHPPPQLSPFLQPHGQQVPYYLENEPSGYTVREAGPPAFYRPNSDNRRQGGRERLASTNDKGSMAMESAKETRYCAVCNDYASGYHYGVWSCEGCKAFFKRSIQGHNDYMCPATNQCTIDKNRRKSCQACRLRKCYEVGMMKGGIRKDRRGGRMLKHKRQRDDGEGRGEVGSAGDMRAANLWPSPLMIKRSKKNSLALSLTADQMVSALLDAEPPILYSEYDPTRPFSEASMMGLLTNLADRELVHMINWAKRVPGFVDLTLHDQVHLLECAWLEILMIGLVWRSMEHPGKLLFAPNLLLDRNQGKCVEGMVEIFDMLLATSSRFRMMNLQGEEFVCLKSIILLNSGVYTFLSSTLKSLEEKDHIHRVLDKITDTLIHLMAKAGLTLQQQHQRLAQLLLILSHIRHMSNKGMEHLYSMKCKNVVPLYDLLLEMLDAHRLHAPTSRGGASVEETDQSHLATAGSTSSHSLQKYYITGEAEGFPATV
# Procedure, shortened: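 Radioligand competitive displacement binding to estrogen receptor from MCF7 extract, cell-free; 18 h after dosing, scintillation read-out. Primary screen in duplicate at 25 uM; actives followed up in concentration series; loss of signal vs DMSO.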
# [2] = molecular target: Estrogen receptor (Homo sapiens) (UniProt P03372); test: OT_ER_ERaERa_1440: Odyssey Thera (OT) 24-hour HEK293T Protein-Complementation Assay for Estrogen Receptor-alpha/-alpha Homodimer (AID 2283349);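 also: hits raise fluorescence above DMSO for agonists and antagonists alike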
# Procedure, shortened: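 HEK293T cells stably expressing the human ER alpha ligand-binding domain (aa 310-547) as a homodimer PCA were dosed for 24 hours. Fluorescence intensity was read by laser scanning cytometry, and gain of signal was fitted relative to DMSO vehicle.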
# [3] = molecular target: Estrogen receptor (Homo sapiens) (UniProt P03372); test: OT_ER_ERaERa_0480: Odyssey Thera (OT) 8-hour HEK293T Protein-Complementation Assay for Estrogen Receptor-alpha/-alpha Homodimer (AID 2283351);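 also: rise in fluorescence from reassembled reporter fragments on ERα LBD homodimer in nucleus or whole cell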
# Procedure, shortened: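 HEK293T, stable ERα LBD (aa 310-547) PCA homodimer; 8 h compound exposure; fluorescence intensity, laser scanning cytometer; positive fitting direction, DMSO baseline.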
# [4] = molecular target: Nuclear receptor subfamily 1 group I member 2 (Homo sapiens) (UniProt O75469); test: NVS_NR_hPXR: NovaScreen (NVS) Nuclear Receptor Binding Assay for human Pregnane X Receptor (PXR) (AID 2283365);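 also: a drop in FRET signal versus DMSO baseline means the compound binds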
# Procedure, shortened: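 Binding was measured by time-resolved fluorescence resonance energy transfer after a 2 h exposure of extracted human PXR protein without cells. Compounds were first tested at 25 uM in duplicate, with concentration series for actives; DMSO defined baseline.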
# [5] = molecular target: Androgen Receptor/SRC-1 Co-activator, AR (gene 367) (UniProt P10275); test: OT_AR_ARSRC1_0960: Odyssey Thera (OT) 16-hour HEK293T Protein-Complementation Assay for Androgen Receptor/SRC-1 Co-activator (AID 2283353);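 also: actives raise the signal above DMSO so potency reflects increased AR and SRC-1 complex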
# Chain of Androgen Receptor/SRC-1 Co-activator, AR (gene 367) (P10275 whole entry, looked up, the tested form may be a part): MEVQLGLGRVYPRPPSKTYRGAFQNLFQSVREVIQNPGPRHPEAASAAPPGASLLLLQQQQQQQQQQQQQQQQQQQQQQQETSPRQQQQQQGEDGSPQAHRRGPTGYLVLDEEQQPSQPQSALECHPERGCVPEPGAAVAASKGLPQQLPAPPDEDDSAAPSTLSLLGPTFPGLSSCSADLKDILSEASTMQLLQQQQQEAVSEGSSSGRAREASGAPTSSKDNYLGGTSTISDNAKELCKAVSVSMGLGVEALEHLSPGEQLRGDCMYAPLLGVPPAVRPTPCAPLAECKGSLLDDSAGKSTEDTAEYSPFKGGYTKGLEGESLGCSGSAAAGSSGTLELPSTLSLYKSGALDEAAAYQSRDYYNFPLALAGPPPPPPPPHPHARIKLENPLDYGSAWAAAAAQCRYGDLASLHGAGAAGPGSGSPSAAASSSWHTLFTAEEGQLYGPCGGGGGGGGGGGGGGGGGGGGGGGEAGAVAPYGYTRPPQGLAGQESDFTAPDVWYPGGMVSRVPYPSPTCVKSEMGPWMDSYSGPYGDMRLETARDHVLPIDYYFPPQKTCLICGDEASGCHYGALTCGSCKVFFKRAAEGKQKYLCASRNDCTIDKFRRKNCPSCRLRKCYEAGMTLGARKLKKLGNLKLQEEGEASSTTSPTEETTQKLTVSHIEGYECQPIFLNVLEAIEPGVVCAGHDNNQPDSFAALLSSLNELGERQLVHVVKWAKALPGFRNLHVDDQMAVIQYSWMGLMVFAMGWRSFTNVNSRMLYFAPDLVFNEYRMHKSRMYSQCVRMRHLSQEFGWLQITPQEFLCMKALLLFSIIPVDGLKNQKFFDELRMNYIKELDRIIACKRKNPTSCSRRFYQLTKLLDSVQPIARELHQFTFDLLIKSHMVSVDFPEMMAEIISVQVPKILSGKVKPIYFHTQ
# Procedure, shortened: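 Split-Venus PCA, AR/SRC-1 fusions, stable HEK293T; 16 h compound exposure; imaged at 488 and 635 nm; N/C ratio (488 nm channel), min 400 cells/image; positive-direction fit, DMSO baseline.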
# [6] = molecular target: Androgen Receptor/SRC-1 Co-activator, AR (gene 367) (UniProt P10275); test: OT_AR_ARSRC1_0480: Odyssey Thera (OT) 8-hour HEK293T Protein-Complementation Assay for Androgen Receptor/SRC-1 Co-activator (AID 2283354);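 also: hits raise the complementation signal above DMSO so AC50 marks enhancers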
# Procedure, shortened: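 HEK293T cells stably expressing AR and SRC-1 fused to Venus YFP fragments, imaged 8 h after dosing. Complementation fluorescence scored as nuclear/cytoplasmic ratio at 488 nm in at least 400 cells per image; gain fitted versus DMSO.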
# [7] = molecular target: human Peroxisome Proliferator-activated Receptor alpha (PPARa), PPARA (gene 5465) (UniProt Q07869); test: NVS_NR_hPPARa: NovaScreen (NVS) Nuclear Receptor Binding Assay for human Peroxisome Proliferator-activated Receptor alpha (PPARa) (AID 2283359);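 also: activity means loss of TR-FRET signal versus DMSO baseline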
# Chain of human Peroxisome Proliferator-activated Receptor alpha (PPARa), PPARA (gene 5465) (Q07869 whole entry, looked up): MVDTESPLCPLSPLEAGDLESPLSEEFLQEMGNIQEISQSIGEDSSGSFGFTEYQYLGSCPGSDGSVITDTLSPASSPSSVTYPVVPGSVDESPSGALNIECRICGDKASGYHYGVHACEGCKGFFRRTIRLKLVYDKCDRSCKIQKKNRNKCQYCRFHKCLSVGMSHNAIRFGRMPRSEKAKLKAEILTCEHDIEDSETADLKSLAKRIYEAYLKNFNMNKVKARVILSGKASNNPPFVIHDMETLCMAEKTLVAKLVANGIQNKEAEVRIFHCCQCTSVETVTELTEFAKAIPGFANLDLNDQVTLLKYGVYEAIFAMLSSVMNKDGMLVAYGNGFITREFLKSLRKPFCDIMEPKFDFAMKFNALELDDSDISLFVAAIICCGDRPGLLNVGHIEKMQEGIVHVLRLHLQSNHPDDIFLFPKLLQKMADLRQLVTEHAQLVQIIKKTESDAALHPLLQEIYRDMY
# Procedure, shortened: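 Cell-free TR-FRET binding assay with extracted PPARα protein, read 1 h after dosing. Primary screen in duplicate at 25 uM, with actives retested in concentration series. Loss of signal versus DMSO.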
# [8] = molecular target: Glucocorticoid receptor (Homo sapiens) (UniProt P04150); test: NVS_NR_hGR: NovaScreen (NVS) Nuclear Receptor Binding Assay for human Glucocorticoid Receptor (GR) (AID 2283363);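 as to AC50: activity is loss of specific radioligand binding signal relative to DMSO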
# Procedure, shortened: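 Cell-free radioligand displacement assay on extracted human GR, read 16 h after dosing by filter-based scintillation counting. Screened in duplicate at 25 uM, then concentration series for actives; loss of signal versus DMSO baseline.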
# [9] = molecular target: rat Androgen Receptor (AR), Ar (gene 24208) (UniProt P15207); test: NVS_NR_rAR: NovaScreen (NVS) Nuclear Receptor Binding Assay for rat Androgen Receptor (AR) (AID 2283366)
# Procedure, shortened: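 Cell-free radioligand binding on extracts of prostate from testosterone-pretreated rats, read by filter-based scintillation counting 18 h after dosing. Loss of bound signal fitted positively versus DMSO; primary screen in duplicate at 25 uM, actives followed up in concentration series.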
# [10] = molecular target: guinea pig Sigma Receptor, Non-selective Binding, SIGMAR1 (gene 100135589) (UniProt Q60492); test: NVS_OR_gSIGMA_NonSelective: NovaScreen (NVS) Nuclear Receptor Binding Assay for guinea pig Sigma Receptor, Non-selective Binding (AID 2283367)
# Chain of guinea pig Sigma Receptor, Non-selective Binding, SIGMAR1 (gene 100135589) (Q60492 whole entry, looked up): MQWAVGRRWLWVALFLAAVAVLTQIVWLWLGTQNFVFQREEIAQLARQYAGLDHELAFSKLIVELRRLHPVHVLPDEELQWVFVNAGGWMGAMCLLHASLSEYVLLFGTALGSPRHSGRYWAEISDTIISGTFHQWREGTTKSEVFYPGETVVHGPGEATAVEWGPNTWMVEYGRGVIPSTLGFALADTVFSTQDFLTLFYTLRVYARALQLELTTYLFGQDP
# Procedure, shortened: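 Radioligand displacement on guinea pig brain membranes, read by filter-based scintillation counting 1 h after dosing. Loss of signal versus DMSO; initial duplicate single-point screen at 25 uM, actives followed in concentration series.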
# [11] = system: guinea pig Dopamine Transporter (DAT), gene 100714898; test: NVS_TR_gDAT: NovaScreen (NVS) Transporter Assay for guinea pig Dopamine Transporter (DAT) (AID 2283369);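 also: active compounds lower bound radioligand signal relative to DMSO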
# Procedure, shortened: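 Test chemicals were incubated 2 h with guinea pig striatal membranes and a radioligand; bound label was separated by filtration and counted. Screening ran at 25 uM, followed by concentration-response testing to a 50 uM maximum.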
# [12] = molecular target: T1, Estrogen receptor (Homo sapiens) + Estrogen receptor beta (Homo sapiens) (UniProt P03372+Q92731); test: OT_ER_ERaERb_0480: Odyssey Thera (OT) 8-hour HEK293T Protein-Complementation Assay for Estrogen Receptor-alpha/-beta Heterodimer (AID 2283352)
# T1 sequence (P03372 whole entry, looked up, the tested form may be a part): as the sequence (P03372 whole entry, looked up, the tested form may be a part) above
# T1 sequence (Q92731 whole entry, looked up, the tested form may be a part): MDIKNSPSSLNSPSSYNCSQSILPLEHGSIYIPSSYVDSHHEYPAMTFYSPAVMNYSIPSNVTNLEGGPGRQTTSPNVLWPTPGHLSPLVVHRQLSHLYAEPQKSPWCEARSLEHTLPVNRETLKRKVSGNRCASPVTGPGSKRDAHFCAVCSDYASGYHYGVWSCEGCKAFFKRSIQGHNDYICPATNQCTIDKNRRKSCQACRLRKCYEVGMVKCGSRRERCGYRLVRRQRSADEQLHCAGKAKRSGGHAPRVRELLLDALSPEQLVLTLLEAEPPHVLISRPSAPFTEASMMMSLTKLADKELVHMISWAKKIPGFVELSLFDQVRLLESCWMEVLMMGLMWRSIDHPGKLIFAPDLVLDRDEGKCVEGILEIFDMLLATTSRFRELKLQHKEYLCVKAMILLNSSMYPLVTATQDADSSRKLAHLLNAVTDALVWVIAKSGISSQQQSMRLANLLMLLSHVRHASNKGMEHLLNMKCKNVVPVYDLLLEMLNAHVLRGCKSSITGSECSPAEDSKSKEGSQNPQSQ
# Procedure, shortened: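 Increase in mean fluorescence intensity, measured by laser scanning plate cytometry, reported ER-alpha/ER-beta LBD complementation in HEK293T cells after 8 h chemical exposure. DMSO served as baseline; basal signal is low, punctate and cytoplasmic.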
# [13] = molecular target: T1, Estrogen receptor (Homo sapiens) + Estrogen receptor beta (Homo sapiens); test: OT_ER_ERaERb_1440: Odyssey Thera (OT) 24-hour HEK293T Protein-Complementation Assay for Estrogen Receptor-alpha/-beta Homodimer (AID 2283356);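 also: heteromer of ER alpha and ER beta binding domains; hits raise reporter fluorescence and both agonists and antagonists give an increase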
# Procedure, shortened: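 Heterodimerisation of ERα (aa 310-547) and ERβ (aa 263-489) ligand binding domains was tracked as fluorescence gain in stably transfected HEK293T cells following 24 h dosing, normalised to DMSO controls.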
# [14] = molecular target: Estrogen receptor beta (Homo sapiens) (UniProt Q92731); test: OT_ER_ERbERb_0480: Odyssey Thera (OT) 8-hour HEK293T Protein-Complementation Assay for Estrogen Receptor-beta/-beta Homodimer (AID 2283357);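 also: active means signal gain over DMSO baseline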
# Chain of Estrogen receptor beta (Homo sapiens) (Q92731 whole entry, looked up, the tested form may be a part): as above
# Procedure, shortened: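 Fluorescence intensity, nuclear for agonists and nuclear plus cytoplasmic for antagonists, was quantified by laser scanning cytometry versus vehicle after 8 h treatment. The cells were HEK293T stably carrying ER beta LBD fragment-complementation partners.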
# PGR (gene 5241) = PGR (gene 5241) (UniProt P06401); test: NVS_NR_hPR: NovaScreen (NVS) Nuclear Receptor Binding Assay for human Progestron Receptor (PR) (AID 2283360);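 also: active means loss of bound radioligand signal versus DMSO baseline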
# Chain of PGR (gene 5241) (P06401 whole entry, looked up): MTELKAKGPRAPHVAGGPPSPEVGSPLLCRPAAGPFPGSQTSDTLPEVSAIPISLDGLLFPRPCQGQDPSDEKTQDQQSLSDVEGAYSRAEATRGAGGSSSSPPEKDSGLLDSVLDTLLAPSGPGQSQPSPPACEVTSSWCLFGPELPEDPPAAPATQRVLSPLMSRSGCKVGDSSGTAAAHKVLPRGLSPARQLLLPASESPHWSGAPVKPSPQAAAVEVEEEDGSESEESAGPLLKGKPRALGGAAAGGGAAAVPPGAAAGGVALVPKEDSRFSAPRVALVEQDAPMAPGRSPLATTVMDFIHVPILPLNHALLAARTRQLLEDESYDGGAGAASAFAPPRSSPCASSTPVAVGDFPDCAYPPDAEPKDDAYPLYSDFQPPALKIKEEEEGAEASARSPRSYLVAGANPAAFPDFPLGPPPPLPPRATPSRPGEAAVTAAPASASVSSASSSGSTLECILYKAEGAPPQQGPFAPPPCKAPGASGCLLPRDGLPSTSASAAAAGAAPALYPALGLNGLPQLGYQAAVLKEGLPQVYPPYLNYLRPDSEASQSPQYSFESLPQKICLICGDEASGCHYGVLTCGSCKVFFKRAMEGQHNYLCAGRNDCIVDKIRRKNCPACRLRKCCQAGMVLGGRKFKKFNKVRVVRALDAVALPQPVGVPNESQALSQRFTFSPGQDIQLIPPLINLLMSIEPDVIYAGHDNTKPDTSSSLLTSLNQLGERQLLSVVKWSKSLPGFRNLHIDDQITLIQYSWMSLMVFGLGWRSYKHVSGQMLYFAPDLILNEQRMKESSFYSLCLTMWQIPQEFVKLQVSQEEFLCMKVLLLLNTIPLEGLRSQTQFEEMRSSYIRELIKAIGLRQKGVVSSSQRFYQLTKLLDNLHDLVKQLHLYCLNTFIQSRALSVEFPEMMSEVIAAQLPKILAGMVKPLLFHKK
# Procedure, shortened: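 Competitive displacement of a labelled radioligand from T47D-derived receptor protein is measured in a cell-free format. Initial testing uses 25 uM in duplicate, with positive and negative controls on every plate.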
# [15] = molecular target: Retinoic acid receptor alpha (Homo sapiens) (UniProt P10276); test: NVS_NR_hRAR_Antagonist: NovaScreen (NVS) Nuclear Receptor Binding Assay for human Retinoic Acid Alpha Receptor Antagonism (RAR) (AID 2283358)
# Chain of Retinoic acid receptor alpha (Homo sapiens) (P10276 whole entry, looked up): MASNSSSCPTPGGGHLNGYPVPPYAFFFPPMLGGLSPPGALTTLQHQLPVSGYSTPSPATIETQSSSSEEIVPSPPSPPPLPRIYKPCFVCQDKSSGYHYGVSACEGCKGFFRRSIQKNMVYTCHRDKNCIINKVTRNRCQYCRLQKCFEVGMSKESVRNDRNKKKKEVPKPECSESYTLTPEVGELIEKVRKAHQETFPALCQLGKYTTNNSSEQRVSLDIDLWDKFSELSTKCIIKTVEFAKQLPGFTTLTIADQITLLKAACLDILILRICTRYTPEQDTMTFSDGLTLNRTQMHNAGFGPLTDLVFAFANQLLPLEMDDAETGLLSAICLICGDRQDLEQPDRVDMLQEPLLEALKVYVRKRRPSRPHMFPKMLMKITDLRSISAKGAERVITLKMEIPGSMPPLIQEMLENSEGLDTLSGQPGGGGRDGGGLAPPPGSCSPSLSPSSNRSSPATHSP
# Procedure, shortened: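 Cell-free TR-FRET binding assay with extracted human RARalpha in antagonist mode, read 2 h after dosing. Loss of signal was fitted relative to DMSO; the primary screen used 25 uM in duplicate, with concentration series on follow-up.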
# [16] = molecular target: Retinoic acid receptor alpha (Homo sapiens) (UniProt P10276); test: NVS_NR_hRARa_Agonist: NovaScreen (NVS) Nuclear Receptor Binding Assay for human Retinoic Acid Alpha Receptor Agonism (RAR) (AID 2283361)
# Procedure, shortened: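 Cell-free TR-FRET binding readout with extracted receptor protein, read 2 hours after dosing; gain-of-signal fitted relative to DMSO. Screened in duplicate at 25 uM, actives then run in concentration-response.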
# [17] = molecular target: human Thyroid Receptor Alpha (TRa), THRA (gene 7067) (UniProt P10827); test: NVS_NR_hTRa_Antagonist: NovaScreen (NVS) Nuclear Receptor Binding Assay for human Thyroid Receptor Alpha Antagonism (TRa) (AID 2283362);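 also: activity is loss of signal relative to DMSO baseline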
# Chain of human Thyroid Receptor Alpha (TRa), THRA (gene 7067) (P10827 whole entry, looked up): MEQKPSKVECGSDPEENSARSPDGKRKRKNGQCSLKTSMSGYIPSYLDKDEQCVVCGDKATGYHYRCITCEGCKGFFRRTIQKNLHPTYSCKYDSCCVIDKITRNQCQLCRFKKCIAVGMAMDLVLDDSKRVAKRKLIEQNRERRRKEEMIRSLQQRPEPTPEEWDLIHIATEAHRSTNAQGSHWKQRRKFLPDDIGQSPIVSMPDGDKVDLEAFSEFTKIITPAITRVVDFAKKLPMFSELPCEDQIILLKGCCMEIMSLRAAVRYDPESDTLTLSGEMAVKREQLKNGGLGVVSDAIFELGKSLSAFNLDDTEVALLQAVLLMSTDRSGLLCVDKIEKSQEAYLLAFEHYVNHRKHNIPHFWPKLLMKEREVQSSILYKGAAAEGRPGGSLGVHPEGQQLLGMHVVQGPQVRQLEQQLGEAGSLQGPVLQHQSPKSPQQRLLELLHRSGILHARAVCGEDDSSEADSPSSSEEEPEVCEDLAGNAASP
# Procedure, shortened: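 Chemicals were first screened in duplicate at 25 uM, then actives were retested in concentration series. Binding to the extracted receptor was measured 1 h after dosing by AlphaLISA chemiluminescence, with decreased signal versus DMSO scored as activity.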
# [18] = molecular target: human Adenosine Transporter (Adot), SLC29A1 (gene 2030) (UniProt Q99808); test: NVS_TR_hAdoT: NovaScreen (NVS) Transporter Assay for human Adenosine Transporter (Adot) (AID 2283368)
# Procedure, shortened: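 U937-derived membranes, cell-free radioligand binding, filter scintillation 1 h after dosing. 25 uM duplicate screen; hits (e.g. 30% inhibition) run in concentration-response up to 50 uM; loss of signal versus DMSO.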
compound,measurement,setting,value
CCCCCC(C)OC(=O)COc1ccc(Cl)c2cccnc12 (stereo unspecified),outcome,[1],inactive
same,outcome,[2],inactive
same,outcome,[3],inactive
same,outcome,[4],inactive
NC(=NCCCCCCN=C(N)/N=C(\N)Nc1ccc(Cl)cc1)/N=C(\N)Nc1ccc(Cl)cc1,AC50,[1],9.07 µM (active) and 13.5 µM (active) and 19.2 µM (active)
same,outcome,[2],inactive
same,outcome,[3],inactive
same,AC50,[5],9.58 µM (active)
same,outcome,[6],inactive
same,AC50,[7],0.178 µM (active)
same,AC50,[8],3.08 µM (active)
same,outcome,[4],inactive
same,AC50,[9],15.4 µM (active)
same,AC50,[10],23.1 µM (active)
same,AC50,[11],0.868 µM (active)
CCCCc1ccc2ccccc2c1S(=O)(=O)O,outcome,[2],inactive
same,outcome,[3],inactive
same,outcome,[12],inactive
same,outcome,[5],inactive
same,outcome,[6],inactive
same,outcome,[13],inactive
same,outcome,[14],inactive
same,outcome,[7],inactive
same,AC50,[8],7.95 µM (active)
same,AC50,[4],4.06 µM (active)
CCCCCCc1ccc(N)cc1,outcome,[1],inactive
same,outcome,[2],inactive
same,AC50,[3],67.3 µM (active)
same,AC50,[12],30.1 µM (active)
same,outcome,[5],inactive
same,outcome,[6],inactive
same,AC50,[13],21.4 µM (active)
same,AC50,[14],50 µM (active)
C=CC(=O)OCC(CO)(COCC(COC(=O)C=C)(COC(=O)C=C)COC(=O)C=C)COC(=O)C=C,outcome,[1],inactive
C=CC(=C)CC/C=C(\C)CCC=C(C)C,outcome,[8],inactive
CCCCCCCCCCCCCCC,outcome,[14],inactive
same,outcome,PGR (gene 5241),inactive
O=C1OC2(c3ccccc31)c1cc(I)c(O)c(I)c1Oc1c2cc(I)c(O)c1I,AC50,[15],19.7 µM (active)
same,AC50,[16],19.9 µM (active)
CC(C)(c1ccc(Oc2ccc(N)cc2)cc1)c1ccc(Oc2ccc(N)cc2)cc1,outcome,[9],inactive
Cc1[nH]nc2c1N=C(c1ccccc1Cl)c1cc([N+](=O)[O-])ccc1N2,outcome,[14],inactive
same,outcome,[17],inactive
CCCCC=O,outcome,[17],inactive
CC(C)[C@@H]1CC[C@@H](C)C[C@H]1O,outcome,[5],inactive
same,outcome,[6],inactive
same,outcome,[14],inactive
NCCN,outcome,[2],inactive
same,outcome,[3],inactive
same,outcome,[7],inactive
CS(=O)(=O)c1ccc([C@@H](CC2CCCC2)C(=O)Nc2cnccn2)cc1Cl,AC50,[18],25 µM (active)
CCCCCc1ccc(O)cc1,AC50,[11],10.5 µM (active)
COC1=CC(=O)C[C@@H](C)[C@]12Oc1c(Cl)c(OC)cc(OC)c1C2=O,AC50,[11],3.8 µM (active)
O=S(=O)(O)c1ccccc1,outcome,[14],inactive
CC(O)COc1ccccc1 (stereo unspecified),outcome,[5],inactive
same,outcome,[6],inactive
same,outcome,[14],inactive
Cc1ccc(S(=O)(=O)O)cc1,outcome,[4],inactive
CC1=NN(c2ccccc2)C(=O)C1,AC50,[8],45.7 µM (active)
CC[N+](CC)(CC)Cc1ccccc1,AC50,[10],15.5 µM (active)
O=C(CCCN1CCC(O)(c2ccc(Cl)cc2)CC1)c1ccc(F)cc1,outcome,[14],inactive
same,AC50,[11],0.923 µM (active)
O=C1NS(=O)(=O)c2ccccc21,outcome,[14],inactive
same,outcome,[15],inactive
same,outcome,[4],inactive
O=C(c1ccccc1)c1ccccc1,outcome,[5],inactive
same,outcome,[6],inactive
same,outcome,[11],inactive
Cc1cc(C(C)(C)C)c(O)c(C(C)(C)C)c1,outcome,[14],inactive
CC(C)(C)c1ccc(O)c(O)c1,AC50,[11],45.5 µM (active)
CCCCCCCCCCCC,AC50,[15],3.51 µM (active)
same,AC50,[7],7.45 µM (active)
same,AC50,[8],0.703 µM (active)
same,AC50,[4],2.03 µM (active)
CCCCCCCCCCCCCCCCCC[N+](C)(C)Cc1ccccc1,AC50,[10],2.32 µM (active)
CCN(CC)CC,outcome,[10],inactive
NS(=O)(=O)O,outcome,[14],inactive
c1cnc2c(c1)ccc1cccnc12,outcome,[14],inactive
same,AC50,[17],0.241 µM (active)
Clc1ccc(Nc2nnc(Cc3ccncc3)c3ccccc23)cc1,outcome,PGR (gene 5241),inactive
same,AC50,[11],6.66 µM (active)
CCCCCCCCCCCC(=O)O,outcome,[14],inactive
same,outcome,[4],inactive
CN(C)c1ccc(C(=C2C=CC(=[N+](C)C)C=C2)c2ccccc2)cc1,AC50,[10],9.34 µM (active) and 12.5 µM (active)
same,AC50,[11],4.17 µM (active) and 3.93 µM (active)
CCC(C)c1ccccc1O (stereo unspecified),outcome,[14],inactive
same,outcome,[11],inactive
CCCCC(CC)C(=O)O (stereo unspecified),outcome,[7],inactive
CC(=O)Nc1ccc(O)cc1,outcome,[5],inactive
same,outcome,[6],inactive
same,outcome,[14],inactive
CCC(=O)O,AC50,[8],0.202 µM (active)
C[C@]12CC[C@@H]3c4ccc(O)cc4CC[C@H]3[C@@H]1C[C@@H](O)[C@@H]2O,AC50,[14],0.552 µM (active)
same,AC50,PGR (gene 5241),35.4 µM (active)
same,outcome,[8],inactive
same,AC50,[11],3.04 µM (active)
c1cc[nH]c1,outcome,PGR (gene 5241),inactive
